We go through 64 compounds from paper PMC4552634, “A New Set of Chemical Starting Points with Plasmodium falciparum Transmission-Blocking Potential for Antimalarial Drug Discovery” (PLoS ONE, 2015).

The structures appear in SMILES notation. About 3,200 (25%) of roughly 13,000 compounds showed an effect of 50% or more. The list shows a part of the results.

In general, % Inhibition refers to the relative decrease from the control value, in per cent.

For this assay, the system named is P. falciparum stage V gametocytes. Also noted: BacTiter-Glo ATP luminescence viability of purified stage V gametocytes in 384-well plates, per cent inhibition versus DMSO. The note with it: 48 h, 5 µM; inhibitor.
As to `NC1CCN(c2nc(NCCc3ccc(O)cc3)nc(NCc3ccccc3-c3ccccc3)n2)CC1` [TCMDC-133441], the “% Inhibition” value was 29.52%.

As to `Cc1cc(C(=O)Nc2ccc3c(c2)CCN3C2CCN(Cc3cccc4cc[nH]c34)C2)no1` (stereo not shown) [TCMDC-135085], the “% Inhibition” value is listed as 42.96%.

As for `Nc1nccc2ccc(-c3ccsc3)cc12` [TCMDC-133431], the “% Inhibition” value is listed as 53.31%.

In the case of `CC(NC(=O)NC1CCC(CCN2CCCc3ccccc32)CC1)c1cccc2ccccc12` (stereo not drawn) [TCMDC-136176], the “% Inhibition” value was 92.78%.

Regarding `CCN1CCN(c2cc(C)c3cc(NC(=O)c4cccc(OC)c4)ccc3n2)CC1` [TCMDC-125573], the “% Inhibition” value worked out at 10.75%.

In the case of `Cn1cncc1CCN(Cc1ccc(-c2ccc(C(F)(F)F)cc2)cc1)C(=O)Cn1c(CCc2cccc(F)c2F)cc(=O)c2cccnc21` [TCMDC-141455], the “% Inhibition” value worked out at 99.09%.

`Fc1cccc(Cl)c1-c1nc(NCCC(c2ccccc2)c2ccccc2)no1` [TCMDC-134175]: the “% Inhibition” value is on record as -12.09%.

Take `Cc1cc2cc(/C=C/C(=O)NC3CCC(CCN4CCc5ccc(C#N)cc5CC4)CC3)ccc2[nH]1` (stereo not shown) [TCMDC-139673]: the “% Inhibition” value is reported as -19.51%.

For `CCc1ccc(C2CCN(CCCCNC(=O)c3ccc(NC(=O)c4ccc(Cl)cc4)cc3)CC2)c(OCC(=O)OC)c1` [TCMDC-138707], the “% Inhibition” value is reported as 40.9%.

As for `CC(C)C[C@H](NC(=O)c1cc2cc(OCCN3CCNCC3)ccc2o1)C(=O)NC1CC[C@@H](C)N(C(=O)Nc2ccc(Cl)cc2)CC1=O` (stereo partly shown) [TCMDC-133539], the “% Inhibition” value is reported as 8.489%.

Regarding `C[C@H]1CN(Cc2cccc(-c3cc(CNC(=O)c4cccc(CN5CCN(CCOc6ccccc6)CC5)c4)ccc3F)c2)CCN1` [TCMDC-136210], the “% Inhibition” value came out at 110.3%.

Take `CCc1cc(-c2onc(C)c2-c2cc3ccccc3o2)c(O)cc1OC` [TCMDC-125148]: the “% Inhibition” value is on record as 5.13%.

On to `Cc1cc(=O)[nH]c(NC#N)n1` [TCMDC-123468], for which the “% Inhibition” value came to 11.83%.

Regarding `NCCNc1ccc([N+](=O)[O-])cc1C(=O)Nc1cccc(Cl)c1` [TCMDC-123690], the “% Inhibition” value is given as 33.32%.

In the case of `O=c1[nH]c2c(cc1CNC1CCCCC1)c(-c1cccc(F)c1)nn2-c1ccccc1` [TCMDC-125867], the “% Inhibition” value amounted to 39.49%.

On to `Cc1c(NCCCNCc2cc(Cl)cc(Cl)c2Cl)[nH]c2ccccc2c1=O` [TCMDC-139498], for which the “% Inhibition” value is on record as -59.03%.

Consider `O=C(Cc1ccccc1)NC1(c2ccccc2)CCN(CCc2c[nH]c3ccc(F)cc23)CC1` [TCMDC-131991], for which the “% Inhibition” value was 26.26%.

With `COc1ccc(CNCc2cccc(-c3ccc(-c4nc5c(C)cccc5[nH]4)cc3)c2)cc1` [TCMDC-132726], the “% Inhibition” value was -14.09%.

Regarding `COc1ccc2ncc(C#N)c(CCN3C[C@H](CNCc4ccccc4)[C@H](O)C3)c2n1` [TCMDC-136369], the “% Inhibition” value is recorded as 48.08%.

On to `CC(C)(C)c1ccc(/C=C/C(=O)NCCCCCN2CCC(c3c[nH]c4ccccc34)CC2)cc1` [TCMDC-139247], for which the “% Inhibition” value is on record as 18.04%.

On to `N#Cc1ccc(C(=O)Nc2ccc(-c3cccc(CN4CCCC4)c3)cc2)cc1` [TCMDC-132668], for which the “% Inhibition” value worked out at 1.206%.

Regarding `O=C(/C=C/c1ccc(Cl)c(Cl)c1)NCCCCCN1CCC(NC(=O)NC2CCCCC2)CC1` [TCMDC-135700], the “% Inhibition” value is -41.72%.

Regarding `Cc1nc(N)nc(N)c1OCc1ccc(Cl)c(Cl)c1` [TCMDC-131718], the “% Inhibition” value is reported as -2.553%.

For `CCCN1CCN(CCCNc2c3ccccc3nc3ccccc23)CC1` [TCMDC-137478], the “% Inhibition” value was 97.73%.

Take `COc1cc(OC)cc(-c2nn(-c3ccc([N+](=O)[O-])cc3C#N)c(=S)n2Cc2ccco2)c1` [TCMDC-134715]: the “% Inhibition” value turned out to be 75.07%.

Consider `Cl.c1ccc2c(Nc3ccc(Oc4ccc(Nc5c6ccccc6nc6ccccc56)cc4)cc3)c3ccccc3nc2c1` [TCMDC-124284], for which the “% Inhibition” value is on record as 101.1%.

As for `Cc1ccc(NS(=O)(=O)c2ccc(C(C)N3CCC(N4CCCCC4)CC3)cc2)cc1C` (stereo not shown) [TCMDC-133540], the “% Inhibition” value is reported as 11.79%.

On to `CC(C)(C)c1ccc2nc(-c3ccc(C(=O)NCc4cccc(C(F)(F)F)c4)cc3)[nH]c2c1` [TCMDC-140454], for which the “% Inhibition” value is given as 18.91%.

`CC[C@H]1CN2CC[C@H]1C[C@H]2[C@H](O)c1cc(-c2ccc(F)cc2)nc2ccc(OC)cc12` [TCMDC-141195]: the “% Inhibition” value is reported as 81.45%.

With `CC(=O)c1cccc2[nH]c(C(=O)NC3CCC(CCN4CCc5ccc(C#N)cc5C4)CC3)cc12` (stereo not shown) [TCMDC-139218], the “% Inhibition” value came out at 4.712%.

As for `O=C(/C=C/c1ccc(Cl)c(Cl)c1)NCCCCCN1CCC(NC(=S)Nc2ccc(F)cc2F)CC1` [TCMDC-135900], the “% Inhibition” value is on record as 33.5%.

In the case of `Nc1nc(N)c2c(ccc3c2ccn3C2CCCCC2)n1` [TCMDC-137871], the “% Inhibition” value was determined as 105.4%.

For `COc1cccc(NC(=O)COc2ccc(C(=O)Nc3nc4ccccc4[nH]3)cc2)c1` [TCMDC-125060], the “% Inhibition” value was determined as -14.04%.

As for `Nc1nc2c(ncn2OC[C@H](CO)OCP(=O)(O)O)c(=O)[nH]1` [TCMDC-131639], the “% Inhibition” value worked out at 4.722%.

Regarding `O=C(/C=C/c1ccc(Cl)c(Cl)c1)NCCCCCN1CCC(NC(=O)Nc2cc(Cl)ccc2Cl)CC1` [TCMDC-135726], the “% Inhibition” value was -46.31%.

Turning to `NC(N)=NN=Cc1c2ccccc2c(Cl)c2cc(Cl)ccc12` [TCMDC-137903], the “% Inhibition” value is 96.19%.

For the compound `Oc1c(C=Nn2cnnc2)sc2ccccc12` [TCMDC-125759], the “% Inhibition” value amounted to -2.761%.

Turning to `Clc1ccc(-c2cnc3ccc(NCCc4cccnc4)nn23)cc1` [TCMDC-136680], the “% Inhibition” value is -25.41%.

Regarding `Cc1cc(Nc2nc(Nc3cccc(Cl)c3)nc3ccccc23)n[nH]1` [TCMDC-134695], the “% Inhibition” value is recorded as 12.71%.

`CCn1c(-c2nonc2N)nc2c(-c3cc4ccccc4s3)ncc(C(=O)N3CCC(N)C3)c21` (stereo not shown) [TCMDC-135281]: the “% Inhibition” value is recorded as 101.1%.

On to `CC(C)CN1CCC(N(C)c2cc(NC(=O)c3cccc(F)c3)ccn2)CC1` [TCMDC-135022], for which the “% Inhibition” value is -32.51%.

For `CCN1CCN(Cc2ccc3nc(-c4cc(C)n(Cc5cc(Cl)ccc5OCc5ccccc5)n4)[nH]c3c2)CC1` [TCMDC-136884], the “% Inhibition” value came to 23.91%.

Take `CN(C(=O)c1snnc1-c1ccccc1)C1CCN(CCCCCNC(=O)/C=C/c2ccc(Cl)c(Cl)c2)CC1` [TCMDC-139993]: the “% Inhibition” value is reported as -14.58%.

As to `O=C(Nc1cccc(-c2ccc(CN3CCCC3)cc2)c1)c1cccc(F)c1` [TCMDC-132647], the “% Inhibition” value is given as 5.119%.

Regarding `CN(C)Cc1ccc(-c2ccc(NC(=O)c3ccc4c(=O)n(Cc5ccccc5)cnc4c3)cc2)cc1` [TCMDC-132361], the “% Inhibition” value is 121.5%.

As for `COc1ccc2c(CNCCCCCCNCc3c(OC)ccc4cc(OC)ccc34)c(OC)ccc2c1` [TCMDC-137300], the “% Inhibition” value is recorded as 117.1%.

Regarding `COc1ccc2c(=O)c(Br)c(C)[nH]c2c1` [TCMDC-137426], the “% Inhibition” value amounted to 72.62%.

With `O=C(NCCCCCN1CCC(c2c[nH]c3ccccc23)C1)Nc1ccc(Cl)c(Cl)c1` (stereo not shown) [TCMDC-139169], the “% Inhibition” value was -42.12%.

For the compound `O=C(/C=C/c1ccc(F)cc1)NC1CCC(CCN2CCCN(c3ccc(C(F)(F)F)cn3)CC2)CC1` (stereo not shown) [TCMDC-139724], the “% Inhibition” value is -25.55%.

As for `O=C(/C=C/c1cccc(Cl)c1)N1CCC(C(O)CN2CCC3(CC2)CN(C(=O)/C=C/c2cccc(Cl)c2)c2ccccc23)CC1` (stereo not shown) [TCMDC-134543], the “% Inhibition” value is on record as 57.97%.

Consider `CCOC(=O)[C@H](Cc1cc([N+](=O)[O-])c(Oc2ccc(OC)c(Cc3ccc(OC)c(C(C)C)c3)c2)c([N+](=O)[O-])c1)NC(=O)C(F)(F)F` [TCMDC-139398], for which the “% Inhibition” value is on record as 36.25%.

`CCCNCc1ccc(-c2ccc(CN(CCOC)C(=O)/C=C/c3ccccc3C)cc2)nc1` [TCMDC-141546]: the “% Inhibition” value was determined as 40.67%.

`COc1cc(C(C)C)ccc1N1CCN(CCCCNC(=O)c2ccc(NC(=O)c3ccc(Cl)cc3)cc2)CC1` [TCMDC-138518]: the “% Inhibition” value was -18.1%.

As to `CNC(=O)c1cnc(Nc2ccc(N3CCN(C)CC3)cc2)nc1Nc1ccccc1OC` [TCMDC-141382], the “% Inhibition” value is -26.7%.

On to `COc1ccc(CCNCc2ccc3nc(N)cc(C)c3c2)cc1` [TCMDC-138093], for which the “% Inhibition” value came out at 96.45%.

`O=C(/C=C/c1ccc(-c2ccccc2)cc1)NCCCCCN1CCC(c2c[nH]c3ccccc23)CC1` [TCMDC-139210]: the “% Inhibition” value is listed as 111.8%.

As for `CC(=O)CCc1ccc(OCCN(Cc2ccccc2C(F)(F)F)c2ccc(C#N)c(C(F)(F)F)c2)cc1` [TCMDC-135737], the “% Inhibition” value was 23.15%.

On to `NC1CCN(CCNCc2cccc(-c3ccc(-c4nc5ccc(C(F)(F)F)cc5[nH]4)cc3)c2)C1` (stereo not drawn) [TCMDC-133841], for which the “% Inhibition” value stood at 98.1%.

In the case of `O=C(N[C@@H](Cc1ccccc1)[C@H](O)CNCCC(F)(F)F)c1cccc(OCC2CC2)c1` [TCMDC-136610], the “% Inhibition” value is 48.68%.

For the compound `CC(=O)Nc1ccc(CN2CCc3ccc(NS(=O)(=O)c4ccc(-c5cccc(C(F)(F)F)c5)cc4)cc3CC2)s1` [TCMDC-132328], the “% Inhibition” value was found to be 7.357%.

On to `Cc1cccc(CN2CCC(CNC(=O)c3cc4c(-c5ccccc5F)nn(C)c4s3)CC2)c1` [TCMDC-124566], for which the “% Inhibition” value came out at 59.21%.

`COc1ccccc1OCCN(CC(O)COc1cccc2[nH]c3ccccc3c12)CC(O)COc1cccc2[nH]c3ccccc3c12` (stereo not shown) [TCMDC-141980]: the “% Inhibition” value is listed as -17.57%.

Turning to `C=C[C@H]1CN2CC[C@H]1C[C@H]2[C@H](O)c1cc(-c2ccc(Cl)cc2)nc2ccc(OC)cc12` [TCMDC-139009], the “% Inhibition” value is on record as 109.5%.

In the case of `CCOc1cc(C(=O)N[C@@H](Cc2ccccc2)[C@H](O)CNCc2cc(OC)cc(OC)c2)cc(N2CCCCS2(=O)=O)c1` [TCMDC-134524], the “% Inhibition” value is given as 22.64%.
